# Screens deposited in PubChem BioAssay by National Center for Advancing Translational Sciences (NCATS).
# Rab9 promoter act: Rab9 promoter activation. Huh7 Rab9 promoter-luciferase reporter, luminescence, 24 h. Potency, µM (titrated, usually from 9.22 µM), without a hit: top-dose activation, negative = inhibition, usual class: activators. 320,000 compounds, 2.8% hits. AID 485297; also: % of control where 0% means no effect; nearly all actives have a fitted effect of over 60% in size
#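 Huh7 reporter line, Rab9 promoter upstream of luciferase. Compound exposure 24 h at 37 °C in reduced-serum medium with 10% FBS. Read-out: luminescence.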
# NPC1 promoter act: activators of NPC1 promoter | 320,000 compounds, 2.4% hits | Potency, µM (doses to about 9.22 µM), for inactives: at the highest dose activation, most hits filed as activators | Huh7 NPC1 promoter luciferase reporter, 24 h; also: % of control where 0% means no effect; nearly all actives have a fitted effect of over 60% in size
#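 Quantitative HTS used a cell-based reporter: Huh7 cells stably bearing the NPC1 promoter upstream of luciferase were treated with compounds for 24 h, and promoter activation was read as luminescence.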
# FLuc modulator: counter-screen for miR-21 project: firefly luciferase inhibitors or activators. 360,000 compounds, 6.9% hits. purified FLuc, Km substrates, luminescence inhibition. Potency, µM (highest dose often 57.5 µM), without a hit: at the highest dose activity change, negative = inhibition, usual class: inhibitors. AID 588342;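 also: plate controls were vehicle for no effect and reference inhibitor for full effect; nearly all actives have a fitted effect of over 55% in size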
# Target sequence (P08659 whole entry, looked up): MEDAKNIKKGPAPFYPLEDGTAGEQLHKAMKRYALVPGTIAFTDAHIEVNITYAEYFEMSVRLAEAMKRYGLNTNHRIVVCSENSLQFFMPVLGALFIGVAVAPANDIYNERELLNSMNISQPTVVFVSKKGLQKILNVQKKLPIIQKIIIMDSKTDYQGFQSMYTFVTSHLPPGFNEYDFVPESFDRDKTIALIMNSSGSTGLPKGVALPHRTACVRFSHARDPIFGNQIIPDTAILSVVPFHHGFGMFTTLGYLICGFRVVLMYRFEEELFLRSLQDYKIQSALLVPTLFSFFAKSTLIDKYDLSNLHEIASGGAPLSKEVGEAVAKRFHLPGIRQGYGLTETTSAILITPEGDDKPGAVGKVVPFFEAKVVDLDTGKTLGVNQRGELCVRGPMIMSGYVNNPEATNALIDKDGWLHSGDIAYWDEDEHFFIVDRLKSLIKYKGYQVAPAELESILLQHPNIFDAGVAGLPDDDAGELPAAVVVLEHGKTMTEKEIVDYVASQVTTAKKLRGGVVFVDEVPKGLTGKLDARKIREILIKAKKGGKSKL
#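 Biochemical qHTS of compounds, final roughly 60 µM downward over six points, against 10 nM purified firefly luciferase using Km concentrations of substrates (10 uM D-luciferin, 10 uM ATP) in Tris acetate pH 7.5 buffer; luminescence output.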
# ELG1 DNA repair: ELG1-dependent DNA repair inhibition | HEK293T ELG1-luciferase reporter, luminescence, 16 h; DNA damage induced by 5-fluorouridine | Potency, µM (doses to about 46.1 µM), for inactives: top-dose activity change, negative = inhibition, actives largely listed as inhibitors | 330,000 compounds, 2.3% hits | AID 504467; also: % is scaled to controls: 0 for no effect and ±100 for the full control effect; nearly all actives have a fitted effect of over 55% in size
#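 Step one: seed 2,000 cells per well. Step two: pin-transfer compound or DMSO alongside 5-fluorouridine. Step three: incubate 16 hr, 37 °C, 5% CO2. Step four: add ONE-Glo, wait 30 min, read luminescence.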
# ELG1 genotoxic: inducers of genotoxicity in HEK293T ELG1-luciferase cells | 330,000 compounds, 1.3% hits | HEK293T ELG1-luciferase reporter, luminescence, 16 h | Potency, µM (series often up to 46 µM), inactives show at the top dose activity change, positive = activation, usual class: activators; also: % of control where 0% means no effect; nearly all actives have a fitted effect of over 60% in size
#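 DMSO vehicle served as control against compound-treated ELG1-luciferase HEK293T cells; exposure lasted 16 hr at 37 °C and 5% CO2, followed by ONE-Glo luminescence detection after 30 min.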
# SMN2 splice up: SMN2 splice variant enhancement. HEK293 SMN2-luciferase splicing reporter, luminescence, 30-36 h. Potency, µM (series often up to 46.1 µM), inactives show at the highest dose activity change, positive = activation, most hits filed as activators. 210,000 compounds, 2.8% hits; also: % of control where 0% means no effect; nearly all actives have a fitted effect of over 55% in size
#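 qHTS luciferase splicing reporter: luminescence rises when SMN2 exon 7 is included in transfected HEK293 cells. Compound exposure lasted 30-36 h at 37C, with 4.5 mM final sodium butyrate as control, followed by a ONE-Glo read.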
# * hit, by the source's call; ? = inconclusive; · = no result shown; [ ] = remark or other dose. Hits are enriched below; roughly 9.2% of the tested compounds scored in any of these assays. Calls follow the shape of the dose curve; as a rule, active = well fitted curve in the direction sought with a large enough effect; inconclusive = small, poorly fitted or top-dose-only effect, or another doubt; inactive = no such curve, though single readings can be large; an effect the other way counts as inactive or inconclusive. Potency is read from the fitted curve at half-maximal effect.
SMILES,Rab9 promoter act,NPC1 promoter act,FLuc modulator,ELG1 DNA repair,ELG1 genotoxic,SMN2 splice up
Cc1ccc(OCc2cc(C(=O)Nc3ccccc3)oc2C)cc1,17%,22%,19µM*,?,?,7%
CC(=O)N1CCN(C(=O)c2ccc(-c3cccc(C(F)(F)F)c3)o2)CC1,-1%,-1%,-9%,4%,3%,·
CC(=O)c1ccc(NC(=O)COC(=O)c2c3c(nc4ccccc24)/C(=C\c2cccs2)CCC3)cc1,-44%,-32%,0%,10µM*,-9%,·
Cc1ccc(CNc2ncnc3c2cnn3-c2ccccc2)cc1,16%,5%,-12%,24%,7%,-18%
CN(C(=O)COC(=O)/C=C/c1ccc(C(F)(F)F)cc1)c1c(N)n(Cc2ccccc2)c(=O)[nH]c1=O,-1%,-2%,7%,10%,0%,·
O=C(CCC(=O)Nc1ccc(F)cc1)N/N=C/c1ccc(F)cc1,0%,-2%,-1%,1%,3%,·
CCOC(=O)CSc1nnc(-c2c[nH]c3ccccc23)o1,0%,0%,19µM*,20%,-3%,·
Cc1nn(C)cc1C(C)NCc1c(C(=O)N2CCCCCCC2)nc2ccc(Cl)cn12 (centres undefined),0%,-3%,-2%,4%,1%,·
Cc1c(C(=O)NCC2CCCO2)oc2ccc(Br)cc12 (centres undefined),?,30%,?,?,23µM*,·
O=C(Nc1ccc(N2CCOCC2)cc1)c1nc2ccccc2s1,0.1µM*,0.1µM*,0.24µM*,?,?,·
Cc1nn(-c2ccccc2)c(N)c1C(c1ccc(C(C)C)cc1)c1c(C)nn(-c2ccccc2)c1N,-1%,-1%,4%,8.2µM*,-9%,0%
COCC1CCCN(C(=O)c2ccc3oc(CCCc4ccccc4)nc3c2)C1 (centres undefined),11%,4%,?,9%,1%,·
COc1ccc(NC(=O)c2cc3c(s2)CCC(C)C3)cc1S(=O)(=O)N1CCOCC1 (centres undefined),-18%,-9%,?,23µM*,-15%,-65%
COc1ccc(C(=O)c2ccc(N(C)C)cc2)c(OC)c1,-20%,-30%,-17%,?,0%,5%
Cc1cccc(C)c1NC(=O)C1=C(O)c2sccc2N(C)S1(=O)=O,-1%,-5%,?,-3%,-5%,-11%
Cn1c(NC(=O)c2cccnc2)nc2ccccc21,3.5µM*,3.2µM*,?,?,7%,13µM*
O=C(O)c1cccc(SSc2cccc(C(=O)O)c2)c1,·,·,·,·,·,21%[9.22 µM]
C=CCN(c1ccccc1)S(=O)(=O)c1ccc(Cl)c(C(=O)OCC(=O)c2[nH]c(C)c(C(C)=O)c2C)c1,3%,-1%,2%,?,1%,-13%
CN(C)c1ccc(C(=O)N=c2sccn2C)cc1[N+](=O)[O-],3.2µM*,2.2µM*,9.5µM*,?,9.2µM*,·
COc1ccc(/C=C/C(=O)c2cccc(-n3cnnn3)c2)cc1O,-3%,0%,-14%,-3%,0%,·
COc1cccc(-c2noc(-c3cccs3)n2)c1,1µM*,?,2.1µM*,?,1.3µM*,13µM*
Cc1nc2c(sc3nc(N4CCOCC4)c4c(c32)CC(C)(C)OC4)c(-c2ccccc2)c1C(=O)O,0%,-2%,-1%,3.7µM*,-6%,·
C=CCNc1nc(-c2ccc([N+](=O)[O-])cc2)cs1,3.5µM*,?,3µM*,?,21µM*,?
CC(=O)c1cccc(NC(=O)Cc2coc3cc4c(cc23)CCC4)c1,-6%,-2%,-8%,-28%,1%,-30%
Cc1cc(=O)[nH]c(N/N=C2/CCCC/C2=C\c2ccccc2)n1,2%,-6%,-12%,8.2µM*,-6%,·
SMILES,Rab9 promoter act,NPC1 promoter act,FLuc modulator,ELG1 DNA repair,ELG1 genotoxic,SMN2 splice up
CC(C)(C)N/N=C1\CC(c2ccccc2)Oc2ccccc21 (centres undefined),-3%,1%,-1%,18%,-2%,·
COc1ccc(-c2nc(SCC(=O)Nc3ccc4c(c3)OCCO4)c(-c3ccc(F)cc3)[nH]2)cc1OC,·,·,6.7µM*,·,·,15%
CCN1C(=O)c2cccc3c(S(=O)(=O)Nc4ccccc4)ccc1c23,-5%,-5%,-5%,?,?,20µM*
COc1cc2cc(CN(Cc3cccnc3)C(=O)NCc3ccccc3)c(=O)[nH]c2cc1OC,0%,1%,-1%,?,1%,43%
CC1=C(C(=O)N2CCOCC2)C(c2cc(C)ccc2C)NC(=S)N1 (centres undefined),-8%,-3%,-1%,3%,2%,-40%
CC1CCC2C(=O)N(c3ccc(Cc4ccncc4)cc3)C(=O)C2C1 (centres undefined),-41%,-21%,?,?,-4%,·
O=C(Nc1ccc(N2CCN(C(=O)c3cccs3)CC2)c(Cl)c1)c1ccco1,-4%,-4%,?,21µM*,-8%,-1%
CSCc1ccc(C(=O)Nc2cccc(C)c2C)cc1,?,?,12µM*,?,?,20µM*
CCOC(=O)c1ccc(NC(=O)c2ccccc2[N+](=O)[O-])cc1,27%,17%,?,?,12%,18µM*
O=C(c1ccccc1)N1CCN(Cc2ccc3c(c2)OCO3)CC1,-5%,2%,-1%,-17%,-1%,·
O=C(Nc1sc2c(c1C(=O)O)CCCCC2)c1ccco1,?,2.8µM*,4.3µM*,?,?,11µM*
Cc1ccc(-c2cc3c(nn2)-c2ccccc2C3=O)cc1,?,?,0.076µM*,?,?,·
S=C(NC1CCCCC1)N(CCc1nc2ccccc2[nH]1)C1CCCC1,-6%,-4%,5%,23µM*,-5%,-61%
O=C(N/N=C/c1ccc(F)cc1)c1cc(-c2ccccn2)nc2ccccc12,-3%,-9%,-19%,0%,2%,·
O=S(=O)(Nc1ccc2c(c1)OCO2)c1cccs1,2%,0%,-3%,-1%,-2%,-3%
O=C(/C=C/c1cccs1)NNC(=O)c1cccc([N+](=O)[O-])c1,·,·,·,?,0%,·
O=C(N/N=C/c1ccc2c(c1)OCO2)c1cc(-c2ccc(F)cc2)nc2ccccc12,-4%,-3%,5.4µM*,-1%,1%,-21%
CCOC(=O)c1c(-c2ccccc2)csc1NC(=O)c1nn(CC)cc1Br,-4%,-7%,3%,12µM*,-13%,-13%
O=C(N/N=C\c1ccncc1)c1ccc(Cl)s1,4%,14%,17µM*,20%,15%,·
CCOC(=O)N1CCN(C(=O)c2cn(C)c(=O)c3c2c2ccccc2n3C)CC1,-6%,-1%,1%,?,1%,-4%
C=CCNC(=O)c1ccc2nc(-c3ccccc3)c(-c3ccccc3)nc2c1,-5%,-4%,-1%,?,-6%,-9%
